Screening results deposited in PubChem BioAssay by National Center for Advancing Translational Sciences (NCATS).
Shown are actives, neighbours in structure and some others; about 2.3% of the full set was active somewhere.
Tau fluor counter: counter-screen for tau fibril formation inhibitors. tau K18 P301L Alexa594 fluorescence, heparin fibrillization. Potency, µM (top dose mostly 57.7 µM), for the others: at the top dose activity change, negative = decrease. 0.93% of 280,000 active; also: potency is read from the fitted curve at half-maximal effect; nearly all actives have a fitted effect of over 55% in size
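Human tau K18 P301L (15 uM unlabeled, 0.24 uM Alexa 594-labeled) in 100 mM sodium acetate pH 7 with 20 uM heparin, 6 hr at 37 C. ThT 30 uM added, 1 hr ambient; Alexa 594 FP and total fluorescence read at 555/632 nm.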
USP1 inh: blocks the human USP1/UAF1 deubiquitinase complex | O94782 | recombinant USP1/UAF1, Ub-Rhodamine cleavage fluorescence | Potency, µM (doses to about 57.1 µM), for inactives: top-dose activity change, negative = inhibition, usual class: inhibitors | 0.23% of 390,000 active; also: potency is read from the fitted curve at half-maximal effect; nearly all actives have a fitted effect of over 60% in size
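High-throughput fluorogenic screen: 1nM USP1/UAF1 complex, Ub-Rho substrate 150nM final, 50mM HEPES pH 7.8 with 0.5mM EDTA, 0.1 mg/ml BSA, 1mM TCEP and 0.01% Tween-20.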
Tau FP inhib: blocks human tau fibril formation measured by polarization | P10636 | K18 P301L tau heparin fibrillization, Alexa594 FP, 6 h | Potency, µM (series often up to 57.7 µM), inactives show at the highest dose activity, negative = inhibition, usual class: inhibitors | 0.39% of 280,000 active | AID 1468; also: potency is read from the fitted curve at half-maximal effect; nearly all actives have a fitted effect of over 55% in size
Target sequence (P10636 561-689 P618L limits assumed): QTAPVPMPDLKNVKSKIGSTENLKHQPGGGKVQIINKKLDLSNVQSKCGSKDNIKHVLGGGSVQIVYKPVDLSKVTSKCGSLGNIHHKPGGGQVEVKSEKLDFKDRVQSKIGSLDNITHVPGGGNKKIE
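FP of Alexa 594-tau after heparin (20 uM) induction. Substrate: human K18 P301L, 15 uM unlabeled, 0.24 uM labeled. Buffer 100 mM sodium acetate pH 7. 6 hr, 37 C.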
Coupling enz: counter-screen for Giardia aldolase inhibitors: coupling enzyme system; coupling enzyme system counterscreen, AmpLite Red fluorescence; activity change, negative = inhibition, % at 58.2 µM, hits read low; 0.67% of 290,000 active; AID 2472; in the data active = activity change below about -30%
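Counterscreen of the coupled detection system alone, without aldolase: glyceraldehyde-3-phosphate coupling enzymes plus AmpLite Red readout. Compounds at 57.5 uM final, 10 min RT preincubation, 20 min RT reaction, fluorescence 525/598 nm.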
Tau ThT inhib: inhibitors of human tau fibril formation, thioflavin T binding; P10636; recombinant tau K18 P301L (four-repeat tau fragment), heparin-induced fibrillization, ThT fluorescence; Potency, µM (doses to about 57.4 µM), inactives show at the top dose activity, negative = inhibition, usual class: inhibitors; 2.1% of 270,000 active; also: potency is read from the fitted curve at half-maximal effect; nearly all actives have a fitted effect of over 55% in size
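Heparin-induced fibrillization of the P301L-mutant K18 repeat-domain fragment of human tau was followed by ThT binding in quantitative high-throughput format.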
Active calls of the source: *; [ ] = another dose, or the depositor's remark. Unless noted, calls follow the shape of the dose curve; as a rule, active = well fitted curve in the direction sought with a large enough effect; inconclusive = small, poorly fitted or top-dose-only effect, or another doubt; inactive = no such curve, though single readings can be large; an effect the other way counts as inactive or inconclusive. % is scaled to controls: 0 for no effect and ±100 for the full control effect.

N#C/C(=C\c1ccc(Sc2ccc(Cl)cc2)o1)c1nc2ccccc2[nH]1 was read as Tau fluor counter 7.1µM*[quencher], USP1 inh inconclusive, Tau FP inhib inconclusive, Coupling enz -6 and Tau ThT inhib inconclusive.
O=C(CCC(=O)Nc1ccccc1Cl)N/N=C/c1ccccc1 was read as Tau fluor counter -7%, USP1 inh -11%, Tau FP inhib -2%, Coupling enz -47* and Tau ThT inhib -6%.
CC(=O)OCC(=O)Nc1ccc([N+](=O)[O-])cc1Cl was read as Tau fluor counter -5%, USP1 inh -11%, Tau FP inhib -23%, Coupling enz 0 and Tau ThT inhib -2%.
COc1cc(C2C(C(=O)N3CCOCC3)=C(C)NC3=C2C(=O)CCC3)ccc1OC(C)=O (configuration not stated) was read as Tau fluor counter 5%, USP1 inh -17%, Tau FP inhib 0%, Coupling enz -33* and Tau ThT inhib -1%.
Cc1cccc(NC(=O)c2nc[nH]c2C(=O)N[C@@H](C)c2ccccc2)c1 was read as USP1 inh -16%.
`COc1cccc(NC(=O)Nc2cc(NC(=O)Nc3cccc(OC)c3)c(C)nc2C)c1` gave Tau fluor counter 11µM*[quencher], USP1 inh -12%, Tau FP inhib 22µM*, Coupling enz 1 and Tau ThT inhib 9%.
`[O-]/C(=C(\C(=S)Nc1ccc(SC(F)F)cc1)[n+]1cccc(CO)c1)c1ccc(Cl)s1` gave Tau fluor counter inconclusive, USP1 inh -21%, Tau FP inhib -12%, Coupling enz -8 and Tau ThT inhib 25µM*.
For O=C1c2ccccc2C(=O)c2c1cccc2N1CCCC1 the results were Tau fluor counter inconclusive, USP1 inh inconclusive, Tau FP inhib inconclusive, Coupling enz -20 and Tau ThT inhib 14µM*.
For Cc1cccc(NC(=O)CSc2nnc(NC(=O)Nc3ccccc3)s2)c1C the results were Tau fluor counter -17%, USP1 inh -15%, Tau FP inhib inconclusive and Tau ThT inhib -1%.
`O=C1Nc2ccccc2/C1=N\N=C\c1ccc(O)c(O)c1` gave Tau fluor counter inconclusive, USP1 inh -3%, Tau FP inhib -3%, Coupling enz -9 and Tau ThT inhib 4.5µM*.
`O=c1c2ccccc2nc(COc2ccccc2)n1/N=C/c1ccc(O)cc1O` gave Tau fluor counter 16µM*[quencher], USP1 inh -7%, Tau FP inhib -4%, Coupling enz -2 and Tau ThT inhib inconclusive.
COc1cc(F)ccc1S(=O)(=O)N1CCN(Cc2ccccc2)CC1 was read as USP1 inh -15% and Coupling enz 1.
CCOC(=O)c1cccc(NC(=O)Cn2c(=O)c3cccn3c3ccccc32)c1 was read as Tau fluor counter inconclusive, USP1 inh 7%, Tau FP inhib 13µM* and Tau ThT inhib inconclusive.
Screening Cc1cc(C)c2c(=O)n(CC(=O)Nc3ccc(Cl)cc3)sc2n1 returned Tau fluor counter -27%, USP1 inh -12%, Tau FP inhib inconclusive and Coupling enz 6.
O=C(N/N=C/c1ccc([N+](=O)[O-])o1)c1sc2ccccc2c1Cl was read as Tau fluor counter inconclusive, USP1 inh -20%, Tau FP inhib -4%, Coupling enz 1 and Tau ThT inhib 3.5µM*.
For O=[N+]([O-])c1ccc(/C([O-])=C(/C(=S)NCc2ccco2)[n+]2ccccc2)cc1 the results were Tau fluor counter -21%, USP1 inh -25%, Tau FP inhib inconclusive, Coupling enz -25 and Tau ThT inhib 25µM*.
For CC[n+]1ccccc1/C=C/c1ccc(N(C)C)cc1 the results were Tau fluor counter 8%, USP1 inh -16%, Tau FP inhib 3%, Coupling enz 0 and Tau ThT inhib 14µM*.
CC1(CO)COC2(OC1)C(=O)Nc1ccccc12 (configuration not stated) was read as USP1 inh -23%.
Screening O=C(COc1ccccc1)N(Cc1ccco1)c1ccc(O)cc1 returned Tau fluor counter -9%, USP1 inh -10%, Tau FP inhib inconclusive, Coupling enz 9 and Tau ThT inhib 1%.
Cc1cccc(NC(=O)c2cc(CN3CCOCC3)on2)c1C was read as Tau fluor counter 4%, USP1 inh -11%, Tau FP inhib -5% and Tau ThT inhib -3%.
Screening COc1ccc2c(c1)C(c1cc(OC)c(OC)c(OC)c1)CC(=O)O2 (configuration not stated) returned Tau fluor counter -13%[81.3 µM], Tau FP inhib 1%[81.3 µM], Coupling enz -5 and Tau ThT inhib -10%[81.4 µM].
Screening CC(C)(C)c1ccc(C(=O)Nc2ccc(N3CCOCC3)cc2)cc1 returned Tau fluor counter inconclusive, USP1 inh inconclusive, Tau FP inhib -12%, Coupling enz -2 and Tau ThT inhib 4.5µM*.
CCCN1C(=O)/C(=C/c2nc3ccccc3c(=O)[nH]2)c2ccccc21 was read as Tau fluor counter -2%, USP1 inh -5%, Tau FP inhib 7%, Coupling enz 2 and Tau ThT inhib inconclusive.
`Cc1cc(-c2csc(N)n2)c(C)n1Cc1ccco1` gave Tau fluor counter inconclusive, USP1 inh -2%, Tau FP inhib -13%, Coupling enz -4 and Tau ThT inhib 16µM*.
`CC(=O)Nc1ccc(NC(=O)CC2Nc3cccc4cccc(c34)NC2=O)cc1` (configuration not stated) gave Tau fluor counter inconclusive, USP1 inh -3%, Tau FP inhib 11%, Coupling enz -20 and Tau ThT inhib inconclusive.
`Cc1cc(NS(=O)(=O)c2ccc(NC(=O)COc3ccccc3Br)cc2)no1` gave Tau fluor counter -11%, USP1 inh -15%, Tau FP inhib inconclusive and Tau ThT inhib -15%.
Screening Cn1c(=O)n(C)c2cc(N3CCOCC3)c(NC(=O)c3ccc(C(C)(C)C)cc3)cc21 returned Tau fluor counter -27%, USP1 inh -8%, Tau FP inhib -2% and Tau ThT inhib inconclusive.
`CCCCC/C=C\C=C\[C@H](O)CCCCCCCC(=O)O` gave Tau fluor counter 1%, Tau FP inhib 3% and Tau ThT inhib -3%.
Screening Cc1nc2ccc(N=NC3=C(O)CCCC3=O)cc2s1 returned Tau fluor counter -14%, USP1 inh -19%, Tau FP inhib 12%, Coupling enz -1 and Tau ThT inhib 13µM*.
For COc1cccc(C(=O)Oc2ccc(/C=N/Nc3ccc(C(=O)O)cc3)cc2OC)c1 the results were USP1 inh -18% and Coupling enz 6.
`Cc1cccc(OCC(=O)Nc2ccc(S(=O)(=O)Nc3onc(C)c3C)cc2)c1C` gave Tau fluor counter -12%, USP1 inh -14%, Tau FP inhib 6%, Coupling enz 10 and Tau ThT inhib inconclusive.
Screening COc1ccccc1-c1cc(=O)c2cc(O)ccc2o1 returned Tau fluor counter -15%, Tau FP inhib -7%, Coupling enz 2 and Tau ThT inhib -18%.
